According to publication PMC7862700, “An all-to-all approach to the identification of sequence-specific readers for epigenetic DNA modifications on cytosine”:

Experiments:
Test in all cases: DAPPL (digital affinity profiling via proximity ligation, sequencing); 10 mM Tris-HCl pH 7.5, 50 mM NaCl, 1 mM DTT, 4% glycerol, room temperature, 30 min; GST-TFs on glutathione beads, 16-mer random dsDNA library, 0.1% formaldehyde crosslink after washing; high values mean tight binding
FLI1 = molecular target: T1, FLI1 (Homo sapiens, UniProt Q01543 1-452); settings: protein: recombinant; tags: N-terminal GST; dsDNA, one strand shown
T1 sequence: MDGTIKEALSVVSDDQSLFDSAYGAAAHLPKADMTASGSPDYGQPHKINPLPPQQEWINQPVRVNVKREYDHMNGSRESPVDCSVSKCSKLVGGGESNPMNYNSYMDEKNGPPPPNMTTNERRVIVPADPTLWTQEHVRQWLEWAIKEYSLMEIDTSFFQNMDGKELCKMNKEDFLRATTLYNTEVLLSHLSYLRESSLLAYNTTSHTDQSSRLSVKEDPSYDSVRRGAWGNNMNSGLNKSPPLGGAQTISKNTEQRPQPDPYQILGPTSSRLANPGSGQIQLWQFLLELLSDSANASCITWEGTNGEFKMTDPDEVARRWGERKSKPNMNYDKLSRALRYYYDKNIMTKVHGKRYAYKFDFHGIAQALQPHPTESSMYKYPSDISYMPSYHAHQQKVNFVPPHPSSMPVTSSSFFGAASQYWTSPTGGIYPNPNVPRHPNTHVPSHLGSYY
Outline: (§1)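 The binding signal reported is, for every hexamer, its read frequency for a factor over its read frequency for the tag-only sample. Reads came from pools of yeast-expressed, GST-fused human transcription factors on glutathione beads, barcoded with DNA and mixed with that sample, which were incubated with 200 nmole of a random double-stranded 16-mer DNA library in Tris/NaCl/DTT/glycerol buffer at room temperature for 30 min. After washing, the pools were crosslinked with 0.1% formaldehyde, proximity-ligated with BsaI/T4 ligase for 1 h at 37 °C, PCR-amplified and sequenced on an Illumina NextSeq500.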

ELK1 = molecular target: T2, ELK1 (Homo sapiens, UniProt P19419 1-428); settings: protein: recombinant; tags: N-terminal GST; dsDNA, one strand shown
T2 sequence: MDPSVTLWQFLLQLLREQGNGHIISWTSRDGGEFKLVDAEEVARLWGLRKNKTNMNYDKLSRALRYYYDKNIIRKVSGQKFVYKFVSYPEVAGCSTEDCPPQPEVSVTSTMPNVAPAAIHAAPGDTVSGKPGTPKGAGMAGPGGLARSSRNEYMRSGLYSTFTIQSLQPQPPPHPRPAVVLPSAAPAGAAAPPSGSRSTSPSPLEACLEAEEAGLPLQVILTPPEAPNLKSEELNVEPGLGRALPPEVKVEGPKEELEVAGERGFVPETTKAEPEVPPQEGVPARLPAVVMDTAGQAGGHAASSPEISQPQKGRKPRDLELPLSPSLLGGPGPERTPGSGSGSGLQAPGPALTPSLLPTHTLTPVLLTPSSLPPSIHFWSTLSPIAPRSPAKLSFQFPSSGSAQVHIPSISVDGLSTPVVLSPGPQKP
Outline: as §1

GABPA = molecular target: T3, GABPA (Homo sapiens, UniProt Q06546 1-454); settings: protein: recombinant; tags: N-terminal GST; dsDNA, one strand shown
T3 sequence: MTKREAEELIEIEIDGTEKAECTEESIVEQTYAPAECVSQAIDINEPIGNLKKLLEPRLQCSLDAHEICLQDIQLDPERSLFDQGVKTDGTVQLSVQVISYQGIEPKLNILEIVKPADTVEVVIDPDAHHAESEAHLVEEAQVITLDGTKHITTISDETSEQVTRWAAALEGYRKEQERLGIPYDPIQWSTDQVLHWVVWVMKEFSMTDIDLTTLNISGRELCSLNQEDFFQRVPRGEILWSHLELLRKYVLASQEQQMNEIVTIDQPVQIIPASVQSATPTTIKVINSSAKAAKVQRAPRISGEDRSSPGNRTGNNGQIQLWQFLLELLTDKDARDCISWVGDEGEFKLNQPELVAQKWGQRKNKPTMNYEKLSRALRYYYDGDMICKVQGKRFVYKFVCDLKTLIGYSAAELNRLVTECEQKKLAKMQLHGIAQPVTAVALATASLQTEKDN
Outline: as §1

ERG = molecular target: T4, ERG (Homo sapiens, UniProt P11308 1-479); settings: protein: recombinant; tags: N-terminal GST; dsDNA, one strand shown
T4 sequence: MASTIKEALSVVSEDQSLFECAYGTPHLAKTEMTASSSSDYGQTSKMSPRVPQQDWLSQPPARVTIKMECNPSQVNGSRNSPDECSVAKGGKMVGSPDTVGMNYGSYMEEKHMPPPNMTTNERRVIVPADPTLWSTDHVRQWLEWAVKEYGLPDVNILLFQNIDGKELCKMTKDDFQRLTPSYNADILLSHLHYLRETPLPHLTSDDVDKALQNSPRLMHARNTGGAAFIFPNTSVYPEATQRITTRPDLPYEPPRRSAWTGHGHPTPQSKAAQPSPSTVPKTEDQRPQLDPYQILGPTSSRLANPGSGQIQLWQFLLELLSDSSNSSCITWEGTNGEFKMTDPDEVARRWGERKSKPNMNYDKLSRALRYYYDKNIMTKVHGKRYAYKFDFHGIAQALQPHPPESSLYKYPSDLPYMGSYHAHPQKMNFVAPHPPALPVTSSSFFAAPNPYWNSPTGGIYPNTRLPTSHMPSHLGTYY
Outline: as §1

ELF1 = ELF1 (Homo sapiens, UniProt P32519 1-619); settings: protein: recombinant; tags: N-terminal GST; dsDNA, one strand shown
Sequence of ELF1 (P32519 whole entry): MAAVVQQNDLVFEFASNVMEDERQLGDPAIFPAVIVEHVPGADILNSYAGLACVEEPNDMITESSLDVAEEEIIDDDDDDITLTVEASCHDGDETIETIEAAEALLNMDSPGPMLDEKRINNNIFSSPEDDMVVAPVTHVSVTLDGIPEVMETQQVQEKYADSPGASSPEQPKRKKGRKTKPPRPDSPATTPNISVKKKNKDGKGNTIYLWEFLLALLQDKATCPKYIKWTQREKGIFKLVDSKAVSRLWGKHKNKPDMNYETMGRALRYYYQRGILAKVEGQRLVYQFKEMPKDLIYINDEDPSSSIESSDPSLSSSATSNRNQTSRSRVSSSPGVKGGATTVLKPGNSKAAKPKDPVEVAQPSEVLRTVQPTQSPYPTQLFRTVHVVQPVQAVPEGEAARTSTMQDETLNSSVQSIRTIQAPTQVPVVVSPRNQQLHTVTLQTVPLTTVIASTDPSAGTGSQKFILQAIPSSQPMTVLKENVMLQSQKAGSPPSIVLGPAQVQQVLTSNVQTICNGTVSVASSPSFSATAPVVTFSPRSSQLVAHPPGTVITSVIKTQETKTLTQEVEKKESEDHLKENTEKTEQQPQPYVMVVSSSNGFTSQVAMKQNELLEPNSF
Outline: as §1

EHF = molecular target: T5, EHF (Homo sapiens, UniProt Q9NZC4 1-300); settings: protein: recombinant; tags: N-terminal GST; dsDNA, one strand shown
T5 sequence: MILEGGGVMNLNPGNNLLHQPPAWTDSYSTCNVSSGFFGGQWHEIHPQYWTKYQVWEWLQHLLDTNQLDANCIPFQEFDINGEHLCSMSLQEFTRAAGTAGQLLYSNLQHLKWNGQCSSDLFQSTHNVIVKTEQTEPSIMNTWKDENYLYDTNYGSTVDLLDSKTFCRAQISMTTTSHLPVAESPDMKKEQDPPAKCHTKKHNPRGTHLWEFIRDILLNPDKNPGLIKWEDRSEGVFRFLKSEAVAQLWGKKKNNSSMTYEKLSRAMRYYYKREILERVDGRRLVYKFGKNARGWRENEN
Outline: as §1

SPI1 = SPI1 (Homo sapiens, UniProt P17947 1-270); settings: protein: recombinant; tags: N-terminal GST; dsDNA, one strand shown
Outline: as §1

SPIB = SPIB (Homo sapiens, UniProt Q01892 1-262); settings: protein: recombinant; tags: N-terminal GST; dsDNA, one strand shown
Sequence of SPIB (Q01892 whole entry): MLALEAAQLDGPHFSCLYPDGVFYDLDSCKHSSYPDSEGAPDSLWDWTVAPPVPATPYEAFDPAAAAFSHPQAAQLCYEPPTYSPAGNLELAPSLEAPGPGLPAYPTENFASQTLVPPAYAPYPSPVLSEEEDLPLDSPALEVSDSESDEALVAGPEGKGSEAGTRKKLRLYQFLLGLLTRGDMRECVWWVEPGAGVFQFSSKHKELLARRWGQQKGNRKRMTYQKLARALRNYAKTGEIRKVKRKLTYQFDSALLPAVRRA
Outline: as §1

ELK3 = molecular target: T6, ELK3 (Homo sapiens, UniProt P41970 1-407); settings: protein: recombinant; tags: N-terminal GST; dsDNA, one strand shown
T6 sequence: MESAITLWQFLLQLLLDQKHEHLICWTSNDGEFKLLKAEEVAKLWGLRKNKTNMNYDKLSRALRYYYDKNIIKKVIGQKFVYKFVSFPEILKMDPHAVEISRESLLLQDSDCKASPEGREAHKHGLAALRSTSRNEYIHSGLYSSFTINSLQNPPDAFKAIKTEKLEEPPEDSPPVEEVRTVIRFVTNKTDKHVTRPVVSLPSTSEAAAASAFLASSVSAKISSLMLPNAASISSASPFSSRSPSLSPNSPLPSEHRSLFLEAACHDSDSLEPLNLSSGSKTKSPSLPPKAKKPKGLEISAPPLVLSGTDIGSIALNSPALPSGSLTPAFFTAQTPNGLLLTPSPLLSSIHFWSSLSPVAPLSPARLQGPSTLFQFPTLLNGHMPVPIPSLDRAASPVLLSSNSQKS
Outline: as §1

FEV = molecular target: T7, FEV (Homo sapiens, UniProt Q99581 1-238); settings: protein: recombinant; tags: N-terminal GST; dsDNA, one strand shown
T7 sequence: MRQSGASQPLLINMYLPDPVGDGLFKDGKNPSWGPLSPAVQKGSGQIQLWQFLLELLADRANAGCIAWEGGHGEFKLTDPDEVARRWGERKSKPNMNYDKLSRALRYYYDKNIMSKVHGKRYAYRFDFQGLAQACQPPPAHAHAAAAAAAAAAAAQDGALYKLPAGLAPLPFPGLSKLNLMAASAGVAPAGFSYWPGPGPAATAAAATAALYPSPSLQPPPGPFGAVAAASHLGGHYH
Outline: as §1

ETV5 = ETV5 (Homo sapiens, UniProt P41161 1-510); settings: protein: recombinant; tags: N-terminal GST; dsDNA, one strand shown
Sequence of ETV5 (P41161 whole entry): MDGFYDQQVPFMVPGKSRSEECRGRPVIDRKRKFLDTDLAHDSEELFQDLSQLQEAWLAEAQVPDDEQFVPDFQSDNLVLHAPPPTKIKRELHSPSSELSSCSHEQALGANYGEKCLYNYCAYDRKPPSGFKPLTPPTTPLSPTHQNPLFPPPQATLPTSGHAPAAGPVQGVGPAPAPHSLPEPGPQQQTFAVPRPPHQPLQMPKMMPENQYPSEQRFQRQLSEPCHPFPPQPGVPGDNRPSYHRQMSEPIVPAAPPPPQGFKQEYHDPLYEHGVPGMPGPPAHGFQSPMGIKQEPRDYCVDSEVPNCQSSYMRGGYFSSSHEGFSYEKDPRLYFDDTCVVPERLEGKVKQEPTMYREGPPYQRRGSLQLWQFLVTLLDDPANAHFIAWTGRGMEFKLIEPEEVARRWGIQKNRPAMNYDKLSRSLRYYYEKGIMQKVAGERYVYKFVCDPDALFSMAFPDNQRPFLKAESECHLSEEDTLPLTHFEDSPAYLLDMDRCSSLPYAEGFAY
Outline: as §1

HSF1 = HSF1 (Homo sapiens, UniProt Q00613 1-529); settings: protein: recombinant; tags: N-terminal GST; chain copies: 3; dsDNA, one strand shown
Sequence of HSF1 (Q00613 whole entry): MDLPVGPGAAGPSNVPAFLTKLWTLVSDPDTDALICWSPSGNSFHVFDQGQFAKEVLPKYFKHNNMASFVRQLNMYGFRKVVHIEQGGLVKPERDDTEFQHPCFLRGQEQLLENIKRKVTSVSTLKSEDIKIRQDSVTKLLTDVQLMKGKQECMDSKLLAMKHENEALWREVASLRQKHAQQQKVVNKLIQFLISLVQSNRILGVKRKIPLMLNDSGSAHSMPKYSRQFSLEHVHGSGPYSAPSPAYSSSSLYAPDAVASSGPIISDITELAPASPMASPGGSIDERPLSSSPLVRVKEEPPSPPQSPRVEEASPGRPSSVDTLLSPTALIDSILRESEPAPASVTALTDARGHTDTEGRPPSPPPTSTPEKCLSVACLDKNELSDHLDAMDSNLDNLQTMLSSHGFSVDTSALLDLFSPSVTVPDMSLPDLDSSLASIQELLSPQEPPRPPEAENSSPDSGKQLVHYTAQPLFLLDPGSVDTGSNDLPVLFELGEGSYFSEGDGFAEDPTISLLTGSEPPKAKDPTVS
Outline: as §1

SPIC = molecular target: T8, SPIC (Homo sapiens, UniProt Q8N5J4 1-248); settings: protein: recombinant; tags: N-terminal GST; dsDNA, one strand shown
T8 sequence: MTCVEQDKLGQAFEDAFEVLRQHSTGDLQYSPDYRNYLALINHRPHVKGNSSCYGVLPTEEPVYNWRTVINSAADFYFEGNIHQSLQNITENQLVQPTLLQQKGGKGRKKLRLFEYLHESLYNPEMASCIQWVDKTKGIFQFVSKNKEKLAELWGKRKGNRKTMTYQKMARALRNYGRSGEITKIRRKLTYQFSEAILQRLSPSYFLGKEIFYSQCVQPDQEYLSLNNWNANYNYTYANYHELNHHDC
Outline: as §1

ELF4 = ELF4 (Homo sapiens, UniProt Q99607 1-663); settings: protein: recombinant; tags: N-terminal GST; dsDNA, one strand shown
Sequence of ELF4 (Q99607 whole entry): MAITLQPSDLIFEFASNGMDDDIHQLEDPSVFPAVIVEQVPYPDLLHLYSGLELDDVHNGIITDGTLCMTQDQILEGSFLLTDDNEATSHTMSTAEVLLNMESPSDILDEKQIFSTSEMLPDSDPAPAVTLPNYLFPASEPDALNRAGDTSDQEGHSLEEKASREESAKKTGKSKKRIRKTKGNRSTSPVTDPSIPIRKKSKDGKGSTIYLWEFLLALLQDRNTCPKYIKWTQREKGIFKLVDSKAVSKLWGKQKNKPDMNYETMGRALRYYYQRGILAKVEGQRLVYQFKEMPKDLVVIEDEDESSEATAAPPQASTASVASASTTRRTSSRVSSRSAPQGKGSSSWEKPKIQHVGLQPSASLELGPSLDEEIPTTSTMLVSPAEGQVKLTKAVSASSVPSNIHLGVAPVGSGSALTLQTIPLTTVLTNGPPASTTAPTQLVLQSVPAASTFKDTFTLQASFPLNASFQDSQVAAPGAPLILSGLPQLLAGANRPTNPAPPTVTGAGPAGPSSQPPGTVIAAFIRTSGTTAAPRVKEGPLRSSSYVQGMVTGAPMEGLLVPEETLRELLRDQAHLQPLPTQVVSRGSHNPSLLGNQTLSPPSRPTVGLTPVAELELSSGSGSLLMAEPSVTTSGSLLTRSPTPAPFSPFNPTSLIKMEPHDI
Outline: as §1

ELK4 = molecular target: T9, ELK4 (Homo sapiens, UniProt P28324-2 1-405); settings: protein: recombinant; tags: N-terminal GST; dsDNA, one strand shown
T9 sequence: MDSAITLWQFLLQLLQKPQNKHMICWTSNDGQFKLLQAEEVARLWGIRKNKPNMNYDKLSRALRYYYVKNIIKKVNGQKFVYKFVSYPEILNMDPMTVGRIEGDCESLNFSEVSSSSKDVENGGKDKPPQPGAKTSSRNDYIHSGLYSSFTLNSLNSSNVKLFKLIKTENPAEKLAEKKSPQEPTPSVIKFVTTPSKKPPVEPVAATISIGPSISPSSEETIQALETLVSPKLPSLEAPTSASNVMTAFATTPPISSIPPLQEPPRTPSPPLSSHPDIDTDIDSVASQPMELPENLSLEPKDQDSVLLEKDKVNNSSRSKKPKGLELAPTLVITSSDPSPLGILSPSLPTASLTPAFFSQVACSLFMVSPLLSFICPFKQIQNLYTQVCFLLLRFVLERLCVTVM
Outline: as §1

ETV2 = molecular target: T10, ETV2 (Homo sapiens, UniProt O00321 1-342); settings: protein: recombinant; tags: N-terminal GST; dsDNA, one strand shown
T10 sequence: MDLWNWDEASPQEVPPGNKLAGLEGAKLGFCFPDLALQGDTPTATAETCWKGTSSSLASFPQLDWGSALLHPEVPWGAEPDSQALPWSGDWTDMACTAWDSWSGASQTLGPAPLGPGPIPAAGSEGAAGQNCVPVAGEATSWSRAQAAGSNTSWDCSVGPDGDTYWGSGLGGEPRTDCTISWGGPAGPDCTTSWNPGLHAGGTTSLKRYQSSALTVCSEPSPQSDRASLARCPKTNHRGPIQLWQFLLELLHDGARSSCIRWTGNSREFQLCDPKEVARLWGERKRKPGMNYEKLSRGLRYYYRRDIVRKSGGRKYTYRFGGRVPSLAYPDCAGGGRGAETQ
Outline: as §1

ELF3 = molecular target: T11, ELF3 (Homo sapiens, UniProt P78545 1-371); settings: protein: recombinant; tags: N-terminal GST; dsDNA, one strand shown
T11 sequence: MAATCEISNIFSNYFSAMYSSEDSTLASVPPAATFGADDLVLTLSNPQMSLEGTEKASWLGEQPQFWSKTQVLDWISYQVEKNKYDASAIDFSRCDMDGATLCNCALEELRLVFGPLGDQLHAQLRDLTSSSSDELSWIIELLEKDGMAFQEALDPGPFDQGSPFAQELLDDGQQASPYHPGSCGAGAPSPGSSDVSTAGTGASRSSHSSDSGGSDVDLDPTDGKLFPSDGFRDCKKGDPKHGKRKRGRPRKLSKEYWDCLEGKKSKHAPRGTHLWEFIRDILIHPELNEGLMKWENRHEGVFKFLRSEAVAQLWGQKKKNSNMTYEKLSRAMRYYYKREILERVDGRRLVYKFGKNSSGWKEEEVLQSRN
Outline: as §1

ETV1 = ETV1 (Homo sapiens, UniProt P50549 1-477); settings: protein: recombinant; tags: N-terminal GST; dsDNA, one strand shown
Sequence of ETV1 (P50549 whole entry): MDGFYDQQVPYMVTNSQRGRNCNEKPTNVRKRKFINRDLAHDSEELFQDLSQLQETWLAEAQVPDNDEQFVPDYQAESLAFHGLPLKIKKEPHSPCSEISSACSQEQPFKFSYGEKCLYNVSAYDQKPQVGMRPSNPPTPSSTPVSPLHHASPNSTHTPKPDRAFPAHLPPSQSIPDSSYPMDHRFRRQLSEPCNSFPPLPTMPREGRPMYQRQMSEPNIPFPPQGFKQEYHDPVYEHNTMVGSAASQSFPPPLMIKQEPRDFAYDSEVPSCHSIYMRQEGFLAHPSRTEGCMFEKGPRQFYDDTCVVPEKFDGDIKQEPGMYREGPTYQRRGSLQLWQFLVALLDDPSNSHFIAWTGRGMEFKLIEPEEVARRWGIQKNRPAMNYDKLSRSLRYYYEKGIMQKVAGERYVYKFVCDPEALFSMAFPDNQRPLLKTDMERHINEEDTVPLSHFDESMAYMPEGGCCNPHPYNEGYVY
Outline: as §1

Question: How did the binding signal (FLI1) turn out when ACTGCC was run?
Answer: 1.47 fold enrichment (6-mer frequency, TF over GST control)

Question: What about the binding signal (ELK1) of the same sequence?
Answer: 1.44 fold enrichment (6-mer frequency, TF over GST control)

Question: And the binding signal (GABPA)?
Answer: 1.44 fold enrichment (6-mer frequency, TF over GST control)

Question: What about the binding signal (ERG) of the same sequence?
Answer: 1.44 fold enrichment (6-mer frequency, TF over GST control)

Question: What about the binding signal (ELF1) of the same sequence?
Answer: 1.42 fold enrichment (6-mer frequency, TF over GST control)

Question: What about the binding signal (EHF) of the same sequence?
Answer: 1.46 fold enrichment (6-mer frequency, TF over GST control)

Question: What about the binding signal (SPI1) of the same sequence?
Answer: 1.48 fold enrichment (6-mer frequency, TF over GST control)

Question: And the binding signal (SPIB)?
Answer: 1.41 fold enrichment (6-mer frequency, TF over GST control)

Question: And the binding signal (ELK3)?
Answer: 1.3 fold enrichment (6-mer frequency, TF over GST control)

Question: And the binding signal (FEV)?
Answer: 1.39 fold enrichment (6-mer frequency, TF over GST control)

Question: What about the binding signal (ETV5) of the same sequence?
Answer: 1.38 fold enrichment (6-mer frequency, TF over GST control)

Question: And the binding signal (HSF1)?
Answer: 1.06 fold enrichment (6-mer frequency, TF over GST control)

Question: What about the binding signal (SPIC) of the same sequence?
Answer: 1.61 fold enrichment (6-mer frequency, TF over GST control)

Question: What about the binding signal (ELF4) of the same sequence?
Answer: 1.39 fold enrichment (6-mer frequency, TF over GST control)

Question: And the binding signal (ELK4)?
Answer: 1.31 fold enrichment (6-mer frequency, TF over GST control)

Question: What about the binding signal (ETV2) of the same sequence?
Answer: 1.16 fold enrichment (6-mer frequency, TF over GST control)

Question: What about the binding signal (ELF3) of the same sequence?
Answer: 1.24 fold enrichment (6-mer frequency, TF over GST control)

Question: What about the binding signal (ETV1) of the same sequence?
Answer: 1.3 fold enrichment (6-mer frequency, TF over GST control)
